Results filed as inconclusive are left out. Unmarked numbers belong to inactive results. The source made the active and inactive calls. Calls come from the whole dose curve; as a rule, active = well fitted cell-killing curve with a large enough effect in the repeat runs; inconclusive = weak or mixed curves, or effect the other way; inactive = flat fitted curve, though single readings scatter.
Experiment: qHTS assay to identify small molecule antagonists of the androgen receptor (AR) signaling pathway using the MDA cell line - cell viability counter screen (AID 743041; note: nearly all actives have a fitted effect of over 45% in size)
Conditions: MDA-kb2 viability, CellTiter-Fluor, 16 h, cells co-treated with R1881 androgen agonist; series mostly up to 70.3 µM; viability change, negative = cytotoxic: at the top concentration
Description: National Center for Advancing Translational Sciences [NCATS]
NIH Chemical Genomics Center [NCGC]
U.S. Environmental Protection Agency [EPA]
National Institutes of Environmental Health Sciences [NIEHS]
National Toxicology Program [NTP]
U.S. Food and Drug Administration [FDA]
Androgen receptor (AR), a nuclear hormone receptor, plays a critical role in AR-dependent prostate cancer and other androgen related diseases. Endocrine disrupting chemicals (EDCs) and their interactions with steroid hormone receptors like AR may cause disruption of normal endocrine function as well as interfere with metabolic homeostasis, reproduction, developmental and behavioral functions. To identify the compounds that inhibit AR signaling, MDA-kb2 AR-luc cell line (from ATCC, deposited by Wilson et al.) was used to screen the Tox21 10K compound library. MDA-kb2 AR-luc cell line is human breast carcinoma cell line that was stably transfected with a luciferase reporter gene under control of the MMTV promoter containing response elements for both androgen receptor (AR) and glucocorticoid receptor (GR). The cytotoxicity of the Tox21 compound library against the MDA-kb2 AR-luc cell line was tested in parallel by measuring the cell viability using CellTiter-Fluor assay (Promega, Madison, WI) in the same wells.
Tox21 Assay Protocol Summary:
MDA-kb2 AR-luc cells were dispensed at 3,000 cells/4 uL/well of culture medium into white wall/solid-bottom 1536-well plates using a Multidrop Combi (ThermoFisher Scientific, Waltham, MA) dispenser. After the assay plates were incubated at a 37C and 0% CO2 for 5 hr, 23 nL of compounds dissolved in DMSO, positive controls or DMSO only was transferred to the assay plate by a Pintool station (Kalypsys, San Diego, CA), followed by addition of 1 uL of agonist (R1881) in culture medium using a Bioraptr Flying Reagent Dispenser (FRD) workstation (Beckman Coulter, Indianapolis, IN, USA). The plates were incubated at a 37C and 0% CO2 for 16 h. After 15.5 h incubation, 1uL of CellTiter-Fluor reagent (Promega) was added using a Bioraptr FRD to each plate for measuring cytotoxicity. The fluorescence intensity was quantified on a ViewLux plate reader (PerkinElmer, Shelton, CT) following 30 min incubation at 37C and 0% CO2.
In the case of `O=S(=O)(O)OOS(=O)(=O)O`, the outcome is reported as “inactive”.
With `Cc1ccc(O)c(C)c1` the outcome was “inactive”.
For `O=C(O)CCCc1ccc(N(CCCl)CCCl)cc1`, the outcome was “inactive”.
In the case of `CNC(=O)O/N=C(\SC)C(=O)N(C)C`, the outcome is reported as “inactive”.
In the case of `Cc1ccc(N=C=O)cc1N=C=O`, the outcome is reported as “inactive”.
With `OCCCCO` the outcome was “inactive”.
With `COP(=S)(OC)Oc1ccc(SC)c(C)c1` the outcome was “inactive”.
For `CCCCC(CC)C(=O)Cl` (stereo not given), the outcome was “inactive”.
In the case of `Cl/C=C/Cl`, the outcome is reported as “inactive”.
In the case of `CNC(=O)O/N=C/C(C)(C)S(C)(=O)=O`, the “viability change, negative = cytotoxic” value is reported as 2.61% [at 95 µM].
With `FC(F)(F)c1ccc(Cl)cc1` the outcome was “inactive”.
With `O=C(O)Cc1ccccc1` the “viability change, negative = cytotoxic” value was -3.84%.
With `Cc1cccc(N)c1C` the outcome was “inactive”.
In the case of `Oc1ccc(Cl)cc1`, the outcome is reported as “inactive”.
For `C=CCN=C=S`, the outcome was “inactive”.
For `C/C=C/c1ccc2c(c1)OCO2`, the outcome was “inactive”.
In the case of `Nc1cc(Cl)cc(Cl)c1`, the outcome is reported as “inactive”.
In the case of `Cl[C@H]1OCCO[C@@H]1Cl`, the outcome is reported as “inactive”.
In the case of `O=[N+]([O-])c1cc([As](=O)(O)O)ccc1O`, the outcome is reported as “inactive”.
With `OC[C@@H](O)[C@H]1O[C@@H]2O[C@H](C(Cl)(Cl)Cl)O[C@@H]2[C@H]1O` the outcome was “inactive”.
For `COC(C)(C)CCCC(C)C/C=C/C(C)=C/C(=O)OC(C)C` (stereo not given), the outcome was “inactive”.
With `c1ccc2c(c1)CCCC2` the outcome was “inactive”.
With `Sc1ccccc1` the outcome was “inactive”.
For `CC(C)CCCCCCOC(=O)c1ccccc1C(=O)OCCCCCCC(C)C`, the outcome was “inactive”.
With `CCNc1nc(Cl)nc(NC(C)C)n1` the outcome was “inactive”.
For `Nc1nc(N)nc(NC2CC2)n1`, the outcome was “inactive”.
In the case of `Cc1ccccc1N`, the outcome is reported as “inactive”.
For `NNc1ccccc1`, the outcome was “inactive”.
With `Cc1cccc(N)c1` the outcome was “inactive”.
In the case of `O=C(O)C1C(C(=O)O)C2(Cl)C(Cl)=C(Cl)C1(Cl)C2(Cl)Cl` (stereo not given), the outcome is reported as “inactive”.
With `O=P1(NCCCl)OCCCN1CCCl` (stereo not given) the outcome was “inactive”.
For `CN(C)C(=O)Cl`, the outcome was “inactive”.
With `CC12CC1(C)C(=O)N(c1cc(Cl)cc(Cl)c1)C2=O` (stereo not given) the “viability change, negative = cytotoxic” value was -0.197%.
In the case of `CCOP(=S)(OCC)Oc1cc(C)nc(C(C)C)n1`, the outcome is reported as “inactive”.
For `C=CC(=O)OCC(CC)CCCC` (stereo not given), the outcome was “inactive”.
For `C=C(C)C(=O)OCC(CC)CCCC` (stereo not given), the outcome was “inactive”.
For `N#Cc1ccccn1`, the outcome was “inactive”.
In the case of `Nc1ccc(N)cc1`, the “viability change, negative = cytotoxic” value is reported as -5.22%.
In the case of `N#Cc1cccc(C#N)c1`, the outcome is reported as “inactive”.
In the case of `C=CC(=O)OCCCCCC(C)C`, the outcome is reported as “inactive”.
% is set by controls: 0 for no effect and ±100 for the full control effect.
